# Experimental data as given in PubChem BioAssay AID687036 (The Scripps Research Institute Molecular Screening Center, 2013).
# The campaign covered roughly 3,300 compounds. About 1,400 (42%) were called active.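 How the source made its calls: active means mean inhibition across replicates above the hit cutoff derived for the earlier primary screen (cut at about 22% in these data); inactive means the rest.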 The set was probably picked from earlier hits. These entries were drawn from the full list.
# Molecular target: Protein arginine N-methyltransferase 1 (Homo sapiens) (UniProt Q99873)
# Experiment: PRMT1 methyltransferase inhibitors, confirmation, biochemical, fluorescence polarization, triplicate (AID 687036)
# Settings: recombinant His-PRMT1, activity-based probe fluorescence polarization; at 2.79 µM; hits give high values
# Sequence of Protein arginine N-methyltransferase 1 (Homo sapiens) (Q99873 whole entry, looked up): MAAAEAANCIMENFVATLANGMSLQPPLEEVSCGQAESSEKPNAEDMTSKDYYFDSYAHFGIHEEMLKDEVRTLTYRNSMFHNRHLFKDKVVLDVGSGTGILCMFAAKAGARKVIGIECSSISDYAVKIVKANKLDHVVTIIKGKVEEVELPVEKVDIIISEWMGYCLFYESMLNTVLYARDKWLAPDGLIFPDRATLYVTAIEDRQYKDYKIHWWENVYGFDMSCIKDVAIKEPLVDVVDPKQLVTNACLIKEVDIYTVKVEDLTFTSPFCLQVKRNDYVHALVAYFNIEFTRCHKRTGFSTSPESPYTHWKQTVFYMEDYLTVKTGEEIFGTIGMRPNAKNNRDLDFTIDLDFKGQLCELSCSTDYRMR
row,SMILES,inhibition
1,Cc1nc2sc(C(c3ccco3)N3CCOCC3)c(O)n2n1 (stereo unspecified),7.49% (inactive)
2,Nc1c(C(=O)c2cccs2)sc2nsc(SCCN3CCCCC3)c12,-5.21% (inactive)
3,O=C(O)CCn1c(O)c(C=C2N=c3ccccc3=N2)sc1=S,-5.43% (inactive)
4,CC(NC(=O)CSc1nc2c(cc1C#N)CN(C)CC2)c1ccccc1 (stereo unspecified),6.37% (inactive)
5,CCN1/C(=C/C(=S)Nc2ccccc2)Sc2ccccc21,24.8% (active)
6,O=C(CCN1CCc2ccccc2C(O)(c2ccccc2)C1)c1ccc2c(c1)OCCO2 (stereo unspecified),38% (active)
7,O=C1CC(Sc2ncn[nH]2)C(=O)N1c1ccccc1 (stereo unspecified),68.5% (active)
8,O=C(NC1=CC(=O)c2ccccc2C1=O)c1ccccc1,42.6% (active)
9,Cc1ccc(OS(=O)(=O)c2ccc(-c3csc(C)n3)s2)c(C)c1,8.35% (inactive)
10,N#CC1=C(N)Oc2c(sc3ccccc23)C1c1ccco1 (stereo unspecified),28.5% (active)
11,COc1ccccc1-n1c(SCC(=O)Nc2ccc(Cl)cc2)nc(O)c(Cc2ccccc2)c1=O,18.7% (inactive)
12,O=C(CN1CCN(c2ccc(O)cc2)CC1)NC1CCCc2ccccc21 (stereo unspecified),-0.09% (inactive)
13,Cc1nc2ccc(S(=O)(=O)NCC(=O)O)cc2s1,22.9% (active)
14,Clc1cccc(-c2nc3nc4ccccc4nc3n2Cc2ccco2)c1,19.7% (inactive)
15,COc1ccc(N=C2C=CC(=O)O2)cc1,83.2% (active)
16,COC(=O)c1ccc(NCc2cc(O)ccc2O)cc1,22.6% (active)
17,CSc1nc(C)cc(SC(C(C)=O)C(=O)Nc2ccccc2)n1 (stereo unspecified),22.5% (active)
18,Brc1ccccc1C1Nc2cccc3cccc(c23)N1,29.4% (active)
19,CCOC(=O)N1CCN(C(c2cccnc2)c2ccc3cccnc3c2O)CC1 (stereo unspecified),82.2% (active)
20,O=C(O)c1ccccc1CSc1nc2ccccc2s1,33.2% (active)
21,CCc1ccc(NC2Nc3cc(C)nn3S2)cc1 (stereo unspecified),6.49% (inactive)

row,SMILES,inhibition
1,Cc1cc(C)cc(C(=O)NC2C(=O)N3C(C(=O)O)=C(CSc4nnc(C)s4)CSC23)c1 (stereo unspecified),15.9% (inactive)
2,C=CS(=O)c1sc(Cl)c(N2CCOCC2)c1[N+](=O)[O-] (stereo unspecified),87.1% (active)
3,Cc1cccc(NC(=O)c2sc3nc(N4CCOCC4)c4c(c3c2N)CCCC4)c1,10.1% (inactive)
4,COCCNC(=S)Nc1cc(S(=O)(=O)N2CCOCC2)ccc1N1CCCCC1,4.34% (inactive)
5,COc1ccccc1C(=O)NN1C(=O)C2C3C=CC(O3)C2C1=O (stereo unspecified),8.23% (inactive)
6,CN(C)C(=O)N=NC(=O)N(C)C,15.4% (inactive)
7,CCc1n[nH]c(=S)n1/N=C/c1c[nH]c2ccc(Br)cc12,18% (inactive)
8,CN(C)c1ccc(C(CC(=O)O)C(=O)O)cc1 (stereo unspecified),5.11% (inactive)
9,Cc1cc2nc3c(=O)[nH]c(=O)nc-3n(C[C@H](O)[C@H](O)[C@H](O)CO)c2cc1C,146% (active)
10,Cc1ccc(CNC(=O)CCS(=O)(=O)c2ccc3c(c2)CC(C)N3C(=O)C2CC2)o1 (stereo unspecified),5.73% (inactive)
11,COC(=O)C[n+]1cccc2ccccc21,32.6% (active)
12,Cc1sc(NC(=O)c2ccc3ncsc3c2)c(C(N)=O)c1C,3.89% (inactive)
13,Cc1c(NC(=O)/C=C/C(=O)O)cccc1[N+](=O)[O-],4.54% (inactive)
14,Cc1ccc(-c2ccc(/C=C(\C#N)C(N)=S)o2)c([N+](=O)[O-])c1,3.06% (inactive)
15,N#CC1(Nc2ccc3c4c(cccc24)CC3)CCCCC1,10.2% (inactive)
16,COc1ccnc(NC(=S)N2CCN(c3ncc(C(F)(F)F)cc3Cl)CC2)c1,4.89% (inactive)
17,CC(C(=O)Nc1ccc(O)c(C(=O)O)c1)N1C(=O)/C(=C/c2cccs2)SC1=S (stereo unspecified),12% (inactive)
18,N#CC1=C(N)Oc2[nH]c(=S)[nH]c(=O)c2C12C(=O)Nc1ccccc12 (stereo unspecified),66.4% (active)
19,CCOC(=O)N1C(=O)C[C@](Sc2ccc(C)cc2)(C(=O)OC)[C@H]1c1ccccc1,60.5% (active)
20,CC1=C(C)CC2C(=O)N(c3cccc4ccccc34)C(=O)C2C1 (stereo unspecified),54.1% (active)
21,CC(=O)Nc1ccc(C(=O)Nc2nc(-c3cc(C)n(Cc4ccccc4)c3C)cs2)cc1,5.86% (inactive)

row,SMILES,inhibition
1,COc1ccc(N2C(=O)CC(Sc3n[nH]c(-c4ccc(C)cc4)n3)C2=O)cc1 (stereo unspecified),59% (active)
2,Cc1cc(NC(=O)C(C)SCC(=O)Nc2cccc(S(=O)(=O)N3CCCCCC3)c2)no1 (stereo unspecified),-0.11% (inactive)
3,Oc1ccc2ccc3cccc[n+]3c2c1,155% (active)
4,Cc1ccc(-c2nn(-c3ccccc3)cc2/C=C2\SC(=S)N(CCCCCC(=O)O)C2=O)o1,18.1% (inactive)
5,NC(=O)c1c(Nc2nc3c(F)cccc3s2)sc2c1CCCC2,-3.26% (inactive)
6,COc1ccc(C(=O)COC(=O)COc2ccc(C)c(C)c2)cc1,3.72% (inactive)
7,Cc1cccc(Oc2c([N+](=O)[O-])c(=O)n(C)c3ccccc23)c1,9.75% (inactive)
8,O=C(O)/C=C/C(=O)NNc1ccc([N+](=O)[O-])cc1,12.7% (inactive)
9,O=C1C=CC(=O)N1c1ccc(N2CCCCC2)cc1,82.8% (active)
10,COc1ccc(N2C(=O)CC(N3CCC(C(N)=O)CC3)C2=O)cc1 (stereo unspecified),9.59% (inactive)
11,CCc1ccc(-n2c(=S)sc3c(=O)n(-c4ccccc4OC)c(=S)[nH]c32)cc1,14.1% (inactive)
12,Cc1ccccc1CN1C[C@@H]2C[C@@H](c3cn(C)nc3-c3ccccc3)N3CCC[C@@]23C1=O,5.9% (inactive)
13,CC(=O)N1CCN(C(=O)c2cc(-c3ccc(C)o3)nc3ccccc23)CC1,13% (inactive)
14,O=C(Nc1cccc(F)c1)c1cc(-c2ccco2)nc2ccccc12,3.51% (inactive)
15,Fc1ccc(COc2cccc(-c3n[nH]c(=S)o3)c2)cc1,14.3% (inactive)
16,CCN(CC)CCCC(C)n1c2nc(=O)[nH]c(=O)c-2nc2cc(Cl)ccc21 (stereo unspecified),153% (active)
17,O=S(=O)(c1ccc(Sc2nnc3ccccn23)nc1)N1CCOCC1,-3.1% (inactive)
18,COc1ccc(NC(=O)c2ccc(C#CC(C)(C)O)cc2)cc1,3.21% (inactive)
19,CCC(c1nnnn1Cc1ccco1)N(CCc1ccccc1)Cc1cc2ccc(OC)cc2[nH]c1=O (stereo unspecified),5.74% (inactive)
